# Assay results taken from PubChem BioAssay (NCATS).
# “And” between values parts separate entries of the source, which are not always exact repeats. Equal values may be shown once. Records with an inconclusive call do not appear. A structure can be active in one record and inactive in another. The source made the active and inactive calls. Unless noted, calls come from the whole dose curve; as a rule, active = well fitted curve in the direction sought with a large enough effect; inconclusive = small, poorly fitted or top-dose-only effect, or another doubt; inactive = no such curve, though single readings can be large; an effect the other way counts as inactive or inconclusive.
# Assays:
# [1] = Cytotoxicity counterscreen for inhibitors of SARS-CoV-2 cell entry (AID 1645845; calls by dose curve; note: % is set by controls: 0 for no effect and ±100 for the full control effect; nearly all actives have a fitted effect of over 50% in size); conditions: cell viability (SARS-CoV-2 entry assay cells); series mostly up to 57.1 µM
# Outline: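 48 h compound treatment (after 1 h preincubation), HEK293-ACE2 cells, 37 C/5% CO2; ATP luminescence endpoint; normalized to cell wells and media blanks.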
# [2] = VSVG counterscreen qHTS to identify inhibitors of SARS-CoV-2 cell entry (AID 1645847; calls by dose curve; note: potency is the fitted concentration of half-maximal effect; nearly all actives have a fitted effect of over 65% in size); conditions: VSV-G pseudotyped particle entry, luciferase; series mostly up to 57.2 µM
# Outline: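 Entry of VSV-G pseudotyped particles into human ACE2-expressing HEK293 cells was measured by luciferase luminescence 48 h after infection, with compound added 1 h beforehand.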
# [3] = Primary qHTS for inhibitors of nuclear receptor binding SET domain protein 2 (NSD2) in an isogenic RCH-ACV NSD2 p.E1099K mutant (9B) (AID 1645876); conditions: RCH-ACV NSD2 E1099K (9B) viability, CellTiter-Glo, 72 h; series mostly up to 44.9 µM; note: nearly all actives have a fitted effect of over 70% in size; note: potency is the fitted concentration of half-maximal effect
# [4] = Primary qHTS for inhibitors of nuclear receptor binding SET domain protein 2 (NSD2) in an RCH-ACV wild type WT cells (2C) (AID 1645877); conditions: RCH-ACV (leukaemia line) NSD2 WT (2C) viability, CellTiter-Glo, 72 h; series mostly up to 44.9 µM; note: nearly all actives have a fitted effect of over 70% in size; note: potency is the fitted concentration of half-maximal effect
# [5] = Primary qHTS to identify inhibitors of SARS-CoV-2 cell entry (AID 1645846; calls by dose curve; note: nearly all actives have a fitted effect of over 45% in size; note: potency is the fitted concentration of half-maximal effect); conditions: SARS-CoV-2 pseudovirus cell entry assay, luminescence; activity change, negative = inhibition: at 57.1 µM (top of the series) unless noted; series mostly up to 57.1 µM
# Outline: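 Using luciferase-reporting pseudoviruses carrying Wuhan-Hu-1 spike, the screen tracks entry into stably ACE2-expressing cells over 48 hr. Activity is expressed relative to spike particles versus particles lacking any fusion protein.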
# [6] = target: Nuclear receptor subfamily 1 group I member 3 (Homo sapiens) (UniProt Q14994); test: Primary qHTS for antagonist of constitutive androstane receptor (CAR) against the NCATS DSHEA and TCM libraries (AID 1794836); conditions: CAR reporter cell assay, antagonist mode, luciferase; series mostly up to 40 µM;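 note: HepG2 cells stably expressing hCAR with CYP2B6 luciferase reporter stimulated by CITCO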
# Outline: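 Antagonist mode: CAR reporter luminescence (ONE-Glo) in HepG2-CYP2B6-hCAR cells stimulated with 48 uM CITCO (final) over 24 h at 37 C, compounds titrated; viability read first by CellTiter-Fluor fluorescence.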
# Papain (Carica papaya) = Papain (Carica papaya) (UniProt P00784); test: Primary qHTS assay for inhibitors of the protease papain (AID 1645873); conditions: papain Z-FR-AMC cleavage, AMC fluorescence; series mostly up to 49.8 µM;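 note: papain turnover of Z-FR-AMC read as the AMC fluorescence gain over 10 min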; note: potency is the fitted concentration of half-maximal effect; for activity change, negative = inhibition: % is set by controls: 0 for no effect and ±100 for the full control effect
# [7] = NCATS anti-infectives library activity on HEK293 viability as a counter-qHTS vs the C. elegans viability qHTS (AID 1745854); conditions: HEK293 viability counter-screen; series mostly up to 41.8 µM;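 note: HEK293 cells exposed to compounds for 24 hr before the viability read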; note: potency is the fitted concentration of half-maximal effect
# Outline: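 HEK293 cells (1,500/well) exposed 24 hr at 37C to 1:5 titrations, up to 41.7 uM final; counter-screen to a C. elegans viability qHTS. Viability by CellTiter-Glo luminescence after 10 min at room temperature; digitonin as control.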
# [8] = NCATS anti-infectives library activity on the primary C. elegans qHTS viability assay (AID 1745855; calls by dose curve; note: potency is the fitted concentration of half-maximal effect); conditions: C. elegans worm area imaging, day 7
# Outline: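 Viability read-out is GFP fluorescence of PE254-GFP-FLuc C. elegans, measured by laser cytometry (488 nm) at day 0, 3 and 7. Ten L1 worms per well were incubated 7 days at 21 °C with compounds and bacterial capsules in S medium.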
# [9] = target: N-terminal Xaa-Pro-Lys N-methyltransferase 1 (Homo sapiens) (UniProt Q9BV86); test: Confirmatory qHTS for Inhibitors of N-terminal methyltransferase 1 (NTMT1): MTaseGlo Assay (AID 1645874); conditions: NTMT1 enzyme, MTase-Glo SAH luminescence; note: potency is the fitted concentration of half-maximal effect; nearly all actives have a fitted effect of over 65% in size
# Outline: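 Preincubation of NTMT1 (125 nM) plus SAM (100 uM) with test compounds lasted 15 min; methylation of 1 uM SPKRIA then proceeded 30 min in the dark at room temperature. Luciferase signal reported SAH produced.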
# Papain (Carica papaya), sequence (P00784 whole entry, looked up): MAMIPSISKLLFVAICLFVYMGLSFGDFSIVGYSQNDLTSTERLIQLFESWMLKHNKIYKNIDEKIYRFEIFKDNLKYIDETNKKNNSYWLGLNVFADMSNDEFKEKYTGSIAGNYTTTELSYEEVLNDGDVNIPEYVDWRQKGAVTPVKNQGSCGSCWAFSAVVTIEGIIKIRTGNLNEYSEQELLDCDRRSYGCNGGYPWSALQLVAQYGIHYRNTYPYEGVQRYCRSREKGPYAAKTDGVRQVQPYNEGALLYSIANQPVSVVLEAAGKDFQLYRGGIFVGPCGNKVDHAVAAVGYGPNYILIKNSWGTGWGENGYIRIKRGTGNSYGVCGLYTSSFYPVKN
# Nuclear receptor subfamily 1 group I member 3 (Homo sapiens), sequence (Q14994 whole entry, looked up): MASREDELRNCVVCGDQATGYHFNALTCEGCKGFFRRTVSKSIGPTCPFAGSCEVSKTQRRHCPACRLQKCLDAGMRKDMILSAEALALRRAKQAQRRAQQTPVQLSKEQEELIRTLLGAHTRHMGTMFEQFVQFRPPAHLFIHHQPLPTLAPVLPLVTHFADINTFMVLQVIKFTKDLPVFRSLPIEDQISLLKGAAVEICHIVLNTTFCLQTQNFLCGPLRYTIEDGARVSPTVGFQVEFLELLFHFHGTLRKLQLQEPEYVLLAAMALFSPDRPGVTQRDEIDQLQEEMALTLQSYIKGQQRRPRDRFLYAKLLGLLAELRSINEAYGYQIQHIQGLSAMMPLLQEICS
# N-terminal Xaa-Pro-Lys N-methyltransferase 1 (Homo sapiens), sequence (Q9BV86 whole entry, looked up): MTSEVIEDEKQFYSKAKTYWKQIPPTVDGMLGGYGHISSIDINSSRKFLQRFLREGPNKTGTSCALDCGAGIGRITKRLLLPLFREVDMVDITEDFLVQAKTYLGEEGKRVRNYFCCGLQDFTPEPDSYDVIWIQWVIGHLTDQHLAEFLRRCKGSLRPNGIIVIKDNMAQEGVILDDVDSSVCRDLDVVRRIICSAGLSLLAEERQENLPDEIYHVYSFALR
structure (smiles),measurement,setting,value
COc1cc([C@@H]2c3cc4c(cc3[C@@H](O)C3COC(=O)C32)OCO4)cc(OC)c1O (some centres undefined),Potency,[1],inactive
same,Potency,[2],541 nM (active)
same,Potency,[3],417 nM (active)
same,Potency,[4],372 nM (active)
C/C=C(/C)C(=O)O[C@H]1C(C)=C2[C@H]([C@@H]1OC(=O)CCCCCCC)[C@@](C)(OC(C)=O)C[C@H](OC(=O)CCC)[C@@]1(O)[C@H]2OC(=O)[C@@]1(C)O,Potency,[5],22400 nM (active)
same,Potency,[3],5.8 nM (active) and 16.6 nM (active)
same,Potency,[4],6.5 nM (active) and 16.6 nM (active)
CC1=C(C/C=C(\C)CCC[C@H](C)CCC[C@H](C)CCCC(C)C)C(=O)c2ccccc2C1=O,Potency,[5],inactive
same,outcome,[6],inactive
CC(=O)Nc1ccc(OC[C@](C)(O)C(=O)Nc2ccc([N+](=O)[O-])c(C(F)(F)F)c2)cc1,"activity change, negative = inhibition",[5],0.0964%
same,Potency,[4],inactive
CN(c1ncccc1CNc1nc(Nc2ccc3c(c2)CC(=O)N3)ncc1C(F)(F)F)S(C)(=O)=O,Potency,[5],3160 nM (active)
same,Potency,[2],2150 nM (active)
CCNC(=O)CC1N=C(c2ccc(Cl)cc2)c2cc(OC)ccc2-n2c(C)nnc21 (centres undefined),"activity change, negative = inhibition",[5],-16.5%
same,Potency,[3],9.34 µM (active) and inactive and 515 nM (active)
same,Potency,[4],5.9 µM (active) and inactive and 409 nM (active)
CN1CC[C@@H](c2c(O)cc(O)c3c(=O)cc(-c4ccccc4Cl)oc23)[C@@H](O)C1,Potency,[2],1360 nM (active)
CCOP(=O)(OCC)C(C)NC(=O)N(CCCl)N=O (centres undefined),Potency,[5],inactive
same,"activity change, negative = inhibition",[5],-18.4%
same,Potency,[3],inactive
same,Potency,[4],inactive
O=C(O)c1ccc2c(c1)nc(Nc1cccc(Cl)c1)c1ccncc12,Potency,[2],2150 nM (active)
c1ccc(C2(c3ccccc3)CC2C2=NCCN2)cc1 (centres undefined),"activity change, negative = inhibition",[5],-20.9%
same,Potency,Papain (Carica papaya),inactive
COc1ccc2c(c[n+](C)c3c4cc5c(cc4ccc23)OCO5)c1OC,"activity change, negative = inhibition",[5],-96.4%
same,Potency,Papain (Carica papaya),inactive
same,Potency,[3],inactive
same,Potency,[4],inactive
Cc1cc(Nc2cc(N3CCN(C)CC3)nc(Sc3ccc(NC(=O)C4CC4)cc3)n2)n[nH]1,Potency,[2],215 nM (active)
C[C@@H]1O[C@H](C[N+](C)(C)C)C[C@H]1O,Potency,Papain (Carica papaya),inactive
NC(=NCCC[C@H](N)C(=O)O)N[N+](=O)[O-],Potency,Papain (Carica papaya),inactive
CNC(=O)c1cc(Oc2ccc(NC(=O)Nc3ccc(Cl)c(C(F)(F)F)c3)c(F)c2)ccn1,Potency,[2],10800 nM (active)
NCCc1c[nH]c2ccc(O)cc12,Potency,Papain (Carica papaya),inactive
CC(=O)[C@H]1CCC2C3CC[C@H]4C[C@H](O)CC[C@]4(C)C3CC[C@@]21C (some centres undefined),Potency,Papain (Carica papaya),inactive
CCCCCCCCCCCCCCCC[N+](C)(C)C,Potency,[5],25100 nM (active)
same,Potency,[3],422 nM (active)
same,Potency,[4],596 nM (active)
CC(Cc1ccc(O)cc1)NCC(O)c1cc(O)cc(O)c1 (centres undefined),Potency,[5],inactive
same,Potency,Papain (Carica papaya),inactive
Cc1nccc2c1[nH]c1ccccc12,Potency,Papain (Carica papaya),28200 nM (active)
CN(C)NC(=O)CCC(=O)O,"activity change, negative = inhibition",[5],-24.7%
same,Potency,[3],inactive
same,Potency,[4],inactive
O=C(O)CC[N+](=O)[O-],Potency,Papain (Carica papaya),inactive
CC1(N2CCC(n3c([C@@H]4CCCNC4)nc4ccccc43)CC2)CCCCCCC1,Potency,[5],5010 nM (active)
same,Potency,[3],8.17 µM (active) and 14.8 µM (active)
same,Potency,[4],7.28 µM (active) and 13.2 µM (active)
C=CCN1CC[C@]23CCCCC2[C@H]1Cc1ccc(O)cc13 (some centres undefined),Potency,Papain (Carica papaya),inactive
CS(=N)(=O)CC[C@H](N)C(=O)O (some centres undefined),Potency,Papain (Carica papaya),inactive
CC(C)[C@H](C(=O)Nc1ccc(C(=O)NO)cc1)c1ccccc1,"activity change, negative = inhibition",[5],-95.5%
same,Potency,[2],30400 nM (active)
CCCCCC[C@H]1C(=O)O[C@H](C)[C@H](NC(=O)c2cccc(NC=O)c2O)C(=O)O[C@@H](C)[C@@H]1OC(=O)CC(C)C,"activity change, negative = inhibition",[5],-94.1%
same,Potency,[7],inactive
same,Potency,[8],7270 nM (active)
CC(=O)[O][Hg][c]1ccccc1,Potency,[5],1580 nM (active)
same,Potency,[9],1070 nM (active)
same,Potency,[3],596 nM (active)
same,Potency,[4],531 nM (active)
CS(=O)(=O)c1cccc(CNc2nc(Nc3ccc4c(c3)CCC(=O)N4)ncc2C(F)(F)F)c1,Potency,[2],4290 nM (active)
CC1=C(O)C(=O)C=C2C1=CC=C1[C@@]2(C)CC[C@@]2(C)[C@@H]3C[C@](C)(C(=O)O)CC[C@]3(C)CC[C@]12C,Potency,[5],14100 nM (active)
same,Potency,[3],1480 nM (active)
same,Potency,[4],1660 nM (active)
same,Potency,[7],7940 nM (active)
same,Potency,[8],4590 nM (active)
CC(=O)Nc1ccc([C@H](C)C(=O)Nc2ncc(C(C)C)s2)cc1,Potency,[5],3550 nM (active)
same,Potency,[2],13600 nM (active)
O=c1[nH]c2ccc(Cl)cc2c(N[C@@H]2CN3CCC2CC3)c1-c1nc2ccccc2[nH]1,"activity change, negative = inhibition",[5],-97.1%
same,Potency,[3],64.9 nM (active) and 83.3 nM (active)
same,Potency,[4],51.5 nM (active) and 83.3 nM (active)
